From PubChem BioAssay
Inconclusive results are not listed. The source made the active and inactive calls. Unless noted, the limit is not given here; nearly all actives have AC50 up to about 26 µM.

Key:
[1] = target: 6-phosphogluconate dehydrogenase, decarboxylating (Homo sapiens) (UniProt P52209); experiment: inhibition of human phosphogluconate dehydrogenase – biochemical, recombinant enzyme, NADPH absorbance, primary screen (AID 1159550;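 active = at least 20% inhibition of 6-phosphogluconate dehydrogenase activity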); conditions: recombinant 6PGD, NADPH absorbance 341 nm; at 10 µM; active compounds read high
[2] = viability loss in pontine glioma line – cell-based, SU-DIPG-XVII, MIPE5.0, CellTiter-Glo, qHTS, dose response (AID 1347060); conditions: CellTiter-Glo ATP luminescence
[3] = viability loss in pontine glioma line – cell-based, SU-DIPG-XIII, MIPE4.0, CellTiter-Glo, qHTS, dose response (AID 1347061; cut-off not given, nearly all actives have AC50 up to about 37 µM;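 also: cells exposed to compound for 48 hours before readout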); conditions: CellTiter-Glo ATP luminescence
[4] = viability loss in pontine glioma line – cell-based, JHH-DIPG-1, MIPE4.0, CellTiter-Glo, qHTS, dose response (AID 1347062; cut-off not given, nearly all actives have AC50 up to about 27 µM); conditions: JHH-DIPG-1 viability, CellTiter-Glo ATP luminescence
[5] = viability loss in pontine glioma line – cell-based, SU-DIPG-IV, MIPE4.0, CellTiter-Glo, qHTS, dose response (AID 1347063; cut-off not given, nearly all actives have AC50 up to about 30 µM;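 also: compound exposure lasted 48 hours before the viability readout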); conditions: CellTiter-Glo ATP luminescence
[6] = viability loss in pontine glioma line – cell-based, SU-DIPG-XIII, MIPE5.0, CellTiter-Glo, qHTS, dose response (AID 1347064; cut-off not given, nearly all actives have AC50 up to about 23 µM); conditions: CellTiter-Glo ATP luminescence
[7] = viability loss in pontine glioma line – cell-based, SU-DIPG-XXV, MIPE5.0, CellTiter-Glo, qHTS, dose response (AID 1347065); conditions: CellTiter-Glo ATP luminescence;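 also: cells exposed to compound for 48 hours before ATP readout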
[8] = growth inhibition of DIPG cells – cell-based, MIPE4.0 library, CellTiter-Glo luminescence, qHTS (AID 1347066; cut-off not given, nearly all actives have AC50 up to about 30 µM;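 also: cells exposed to compound for 48 hours before readout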); conditions: SU-DIPG-VI viability, CellTiter-Glo ATP luminescence
[9] = JHH-DIPG-1 glioma cell viability, MIPE5.0 library, CellTiter-Glo luminescence, qHTS (AID 1347067); conditions: JHH-DIPG-1 glioma viability, CellTiter-Glo ATP luminescence;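 also: cells exposed to compound for 48 hours before readout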
[10] = growth inhibition of DIPG cells – cell-based, MIPE5.0 library, qHTS (AID 1347068; cut-off not given, nearly all actives have IC50 up to about 30 µM); conditions: SU-DIPG-XXV viability
[11] = target: NAD(+) hydrolase SARM1 (Homo sapiens) (UniProt Q6SZW1); experiment: blocking NAD cleavage by SARM1 SAM-TIR – cell lysate, NAD-Glo luminescence (AID 1508614;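 active = compound whose remaining NAD level is above about 45 nM, limit read from the data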;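 also: higher remaining NAD means stronger inhibition of SARM1 NADase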); conditions: SAM-TIR HEK293T lysate NADase, at 1 µM, active compounds read high
[12] = target: Mitogen-activated protein kinase 7 (Homo sapiens) (UniProt Q13164); experiment: Gal4-ERK5 driven luciferase induction – cell-based, HTS, primary screen (AID 1508626;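 active = luciferase signal above three times the same-plate solvent-only control wells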;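 also: luciferase driven by Gal4-ERK5 fusion binding five Gal4 sites before minimal TATA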); conditions: HeLa Gal4-ERK5 transactivation, 18 h, at 5 µM, active compounds read high
Sequence of Mitogen-activated protein kinase 7 (Homo sapiens) (Q13164 whole entry, looked up, the tested form may be a part): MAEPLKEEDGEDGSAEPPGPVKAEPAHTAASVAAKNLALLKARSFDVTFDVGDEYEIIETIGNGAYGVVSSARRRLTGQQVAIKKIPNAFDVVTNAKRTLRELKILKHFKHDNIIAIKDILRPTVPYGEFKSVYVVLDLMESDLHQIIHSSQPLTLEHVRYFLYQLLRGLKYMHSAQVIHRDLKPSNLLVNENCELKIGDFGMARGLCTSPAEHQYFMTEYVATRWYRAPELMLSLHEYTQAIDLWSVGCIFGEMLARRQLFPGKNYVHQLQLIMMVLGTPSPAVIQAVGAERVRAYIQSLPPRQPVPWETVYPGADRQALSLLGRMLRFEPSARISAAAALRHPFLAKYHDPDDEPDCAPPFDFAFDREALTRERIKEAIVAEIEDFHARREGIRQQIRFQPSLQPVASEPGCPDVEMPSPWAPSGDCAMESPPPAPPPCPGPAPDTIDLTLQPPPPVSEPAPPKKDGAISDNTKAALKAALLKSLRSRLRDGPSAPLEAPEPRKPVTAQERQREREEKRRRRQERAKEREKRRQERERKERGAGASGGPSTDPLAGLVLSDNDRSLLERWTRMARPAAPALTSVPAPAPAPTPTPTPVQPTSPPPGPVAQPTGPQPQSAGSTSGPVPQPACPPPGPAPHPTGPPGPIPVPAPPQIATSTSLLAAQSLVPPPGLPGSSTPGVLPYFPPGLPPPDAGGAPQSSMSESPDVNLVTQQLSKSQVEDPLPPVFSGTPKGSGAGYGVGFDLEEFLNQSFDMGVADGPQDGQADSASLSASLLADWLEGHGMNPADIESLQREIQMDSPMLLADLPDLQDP

Sequence of 6-phosphogluconate dehydrogenase, decarboxylating (Homo sapiens) (P52209 whole entry, looked up): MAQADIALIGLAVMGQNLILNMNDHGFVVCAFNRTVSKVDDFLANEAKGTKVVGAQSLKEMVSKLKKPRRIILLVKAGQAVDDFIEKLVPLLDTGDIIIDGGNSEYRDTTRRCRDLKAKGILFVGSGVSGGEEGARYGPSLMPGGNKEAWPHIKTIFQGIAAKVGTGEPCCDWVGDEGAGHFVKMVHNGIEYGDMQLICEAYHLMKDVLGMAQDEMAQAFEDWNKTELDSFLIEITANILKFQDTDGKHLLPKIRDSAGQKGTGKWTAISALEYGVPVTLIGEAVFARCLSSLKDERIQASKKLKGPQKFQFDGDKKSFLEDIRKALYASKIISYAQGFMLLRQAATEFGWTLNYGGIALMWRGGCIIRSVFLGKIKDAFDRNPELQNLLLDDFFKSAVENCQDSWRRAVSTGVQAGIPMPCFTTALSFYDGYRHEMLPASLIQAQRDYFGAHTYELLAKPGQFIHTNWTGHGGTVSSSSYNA
Sequence of NAD(+) hydrolase SARM1 (Homo sapiens) (Q6SZW1 whole entry, looked up, the tested form may be a part): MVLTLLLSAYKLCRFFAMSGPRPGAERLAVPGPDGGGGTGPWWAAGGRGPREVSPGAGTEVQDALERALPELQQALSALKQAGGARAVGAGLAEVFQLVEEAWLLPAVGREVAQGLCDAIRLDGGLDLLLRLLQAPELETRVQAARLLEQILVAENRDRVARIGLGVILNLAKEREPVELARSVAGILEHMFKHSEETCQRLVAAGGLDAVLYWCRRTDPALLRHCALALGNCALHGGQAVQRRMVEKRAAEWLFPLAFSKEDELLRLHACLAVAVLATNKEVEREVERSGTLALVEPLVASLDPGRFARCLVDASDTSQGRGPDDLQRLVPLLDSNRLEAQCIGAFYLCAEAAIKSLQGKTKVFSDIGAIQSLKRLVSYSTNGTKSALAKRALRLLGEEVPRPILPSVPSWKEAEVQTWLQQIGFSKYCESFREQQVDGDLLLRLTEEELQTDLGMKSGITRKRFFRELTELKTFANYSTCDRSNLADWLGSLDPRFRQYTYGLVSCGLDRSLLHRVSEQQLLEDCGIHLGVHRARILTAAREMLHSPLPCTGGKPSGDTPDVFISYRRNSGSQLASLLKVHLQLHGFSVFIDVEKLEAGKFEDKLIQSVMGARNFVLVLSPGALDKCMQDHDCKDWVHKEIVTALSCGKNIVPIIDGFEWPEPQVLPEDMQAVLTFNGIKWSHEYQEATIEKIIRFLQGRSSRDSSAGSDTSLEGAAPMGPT

CC(C)(S)[C@@H](N)C(=O)O
inactive: inhibition [1] 5.83% | outcome [2] | outcome [3] | outcome [4] | outcome [5] | outcome [6] | outcome [7] | outcome [8] | outcome [9] | outcome [10] | remaining NAD [11] 10 nM | luciferase signal [12] 48 AU

Nc1ccn([C@@H]2O[C@H](CO)[C@@H](O)[C@H]2O)c(=O)n1
inactive: inhibition [1] -4.47% | outcome [3] | outcome [4] | outcome [6] | outcome [7] | outcome [8] | outcome [9] | outcome [10] | luciferase signal [12] 60 AU
